Hit rate of the full screen: of about 300,000 compounds, about 2,700 (0.9%) were called active. The entries come from a sample that favours actives as a whole. Unmarked numbers belong to inactive results.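 The calls were made as follows: active = mean inhibition of at least 30% with at least half of replicates also reaching 30%; inconclusive = no clear call, values can overlap the other calls; inactive = the rest.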

In the assay the target is Golgi-associated PDZ and coiled-coil motif-containing protein (Homo sapiens) (UniProt Q9HD26). The assay is described as follows: blockade of CAL PDZ-reporter peptide interaction – biochemical, fluorescence polarization, untagged CAL PDZ, HTS, primary screen (AID 602252).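 Also: 0% = DMSO neutral control and 100% = excess unlabeled competitor peptide PRC23.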 To be noted: purified CAL PDZ, TMR-peptide fluorescence polarization, 1 h; at 24.9 µM; stronger effect = higher value. Background: In fluorescence polarisation assays a small probe gives low polarisation when free and higher when bound to something large.
As a reminder, the inhibition is the change of the read-out against control, counted positive when it falls. For the compound `CC1(C)C(=O)CCC2(C)C1=CCC1C2C(=O)CC2(C)C1CCC2(O)C(=O)CO` (configuration not stated), the inhibition was -4.84%.

Turning to `COc1ccc(-c2c(-c3cc(OC)cc(OC)c3)n(C)c3ccc(-c4ccn[nH]4)cc23)cc1`, the inhibition is -3.15%.

In the case of `O=c1oc2ccccc2c(=O)c2ccccc12`, the inhibition is 39.9% (active).

`CC(=O)Nc1ccc(S(=O)(=O)NCC(=O)OCC(=O)c2ccc[nH]2)cc1`: the inhibition was -5.59%.

`O=C(NNC(=O)c1ccccc1O)c1ccccc1O`: the inhibition is -3.61%.

In the case of `O=C(Nc1cccc(S(=O)(=O)N2CCCCC2)c1)c1cncc(Br)c1`, the inhibition is 0.772%.

`Cc1ccccc1OC/C(O)=C(\C#N)c1nc2ccccc2[nH]1`: the inhibition was 4.87%.

As for `COC1=CC(=O)OC(c2ccc(OC)cc2)C1` (configuration not stated), the inhibition is 45% (active).

Consider `Cc1nc2ccc(NC(=O)c3cccc(S(=O)(=O)N4CCOCC4)c3)cc2s1`, for which the inhibition was -4.38%.

For the compound `Cc1cnc(NC(=O)c2ccccn2)s1`, the inhibition was 54.3% (active).

For `CSc1ccccc1NC(=O)c1ccc2c(c1)CCN2S(C)(=O)=O`, the inhibition was -1.36%.

For the compound `CCCCCCn1c(SCC(=O)c2ccccc2)nc2c1c(=O)[nH]c(=O)n2C`, the inhibition is -0.797%.

In the case of `O=C(CCC(=O)N1CCN(S(=O)(=O)c2ccc(Cl)cc2)CC1)NCc1cccc(C(F)(F)F)c1`, the inhibition was -4.29%.

As for `COc1cc2c(cc1OC)C1C(=O)c3cc(OS(C)(=O)=O)c(OC)cc3C1N(C)C2=O` (configuration not stated), the inhibition is -1.26%.

With `O=C(C[C@H]1C/C=C\C[C@@H](NC(=O)OCC2c3ccccc3-c3ccccc32)C(=O)O[C@@H](c2ccccc2)CNC1=O)N[C@H](CO)Cc1ccccc1`, the inhibition is 3.89%.

Consider `Cc1ccc(S(=O)(=O)N2CCN(C(=O)COC(=O)/C=C/c3cccc(Cl)c3)CC2)c(C)c1`, for which the inhibition is -0.868%.

As for `Fc1ccccc1-c1cc2cc3c(cc2cn1)OCO3`, the inhibition was -3.15%.

With `O=C(c1cccnc1)N(Cc1ccccc1)C(=O)c1cccnc1`, the inhibition was -4.97%.

For the compound `Cc1ccc(S(=O)(=O)NCCC(=O)NCc2ccc(Cl)cc2)cc1C`, the inhibition was 66.1% (active).

In the case of `COc1ccc(Cn2cc(CN3CCS(=O)(=O)N(Cc4ccc(-c5cccc(Cl)c5)cc4)C(C)C3=O)nn2)cc1` (configuration not stated), the inhibition is -4.3%.

With `CC12CCCCC1=CC(=O)CC2` (configuration not stated), the inhibition was 28.3%.

For `NC(=S)N/N=C/c1ccc([N+](=O)[O-])cc1`, the inhibition is 1.65%.

Take `O=C(CSc1nnc(CN2CCCC2)n1-c1ccc(F)cc1)c1ccc2c(c1)OCO2`: the inhibition is -2.04%.

With `O=C(N[C@H]1C/C=C\C(c2cccc(F)c2)N(Cc2ccccc2)C(=O)C1)OCC1c2ccccc2-c2ccccc21` (some centres not stated), the inhibition is -1.43%.

With `O=C(OCC(=O)N1CCN(C(=O)c2ccco2)CC1)c1c(Cl)cccc1Cl`, the inhibition is -0.558%.

Consider `CC(=O)NC(=S)Nc1ccc(NC(=S)NC(=O)c2ccc([N+](=O)[O-])cc2)cc1`, for which the inhibition was 56.3% (active).

With `COc1ccc(S(=O)(=O)N2C[C@H]3CON(C)[C@H]3C[C@H]2c2cccc(Br)c2)cc1`, the inhibition is -1.19%.

For `Fc1ccc(-c2ccc(CNCc3ccccn3)o2)cc1Cl`, the inhibition was 52.7% (active).

In the case of `Cn1c(CCN2CCCCCC2)nc2cc(NC(=O)Nc3ccccc3)ccc21`, the inhibition is 49.1% (active).

On to `N#C/C(=C(/O)COc1cccc2ccccc12)c1nc2ccccc2[nH]1`, for which the inhibition was -1.44%.

`CCC(CO)Oc1cc(NCc2ccccc2)c2ncn(C3CCCC3)c2c1` (configuration not stated): the inhibition is 2.05%.

As for `O=C(NN=Cc1ccccc1O)NN=Cc1ccccc1O`, the inhibition was -7.2%.

In the case of `O=C1OC(Oc2ccc(Br)cc2)(c2ccccc2)c2ccccc21` (configuration not stated), the inhibition was -1.95%.

For the compound `COc1cccc(CN(C)CC(=O)Nc2ccccc2C(=O)Nc2ccccc2)c1`, the inhibition was -7.24%.

Consider `COC(=O)[C@]1(Cc2ccccc2)N[C@H](CN(C)S(=O)(=O)c2ccc(F)cc2)[C@@H]2C(=O)N(Cc3ccccc3)C(=O)[C@@H]21`, for which the inhibition is -4.16%.

For the compound `CCN(CC)S(=O)(=O)c1ccc(N2CCOCC2)c(C(=O)O)c1`, the inhibition was -7.23%.

Turning to `COc1ccc(/C=C2/CCCc3ccccc3C2=O)cc1`, the inhibition was 1.76%.

For the compound `Cc1ccc(C(=O)Nc2ncccc2C)cc1S(=O)(=O)N1CCOCC1`, the inhibition was -3.36%.

Turning to `COc1ccc(CCC(=O)Nc2ccc(Cl)c(S(=O)(=O)N3CCOCC3)c2)cc1OC`, the inhibition is -22.4%.

For the compound `Cc1ccc(OCC(=O)Nc2ccc(S(=O)(=O)Nc3ccccn3)cc2)cc1`, the inhibition is -5.23%.

With `COc1cccc2oc(CCc3ccccc3)cc(=O)c12`, the inhibition was -0.506%.

In the case of `CCC(CO)Oc1cc(NC(=O)c2cccc3ccccc23)c2ncn(C(C)C)c2c1` (configuration not stated), the inhibition is -1.65%.

As for `COc1ccccc1-n1nnnc1S(=O)(=O)Cc1ccc(Cl)cc1`, the inhibition is 95.3% (active).

On to `CC1Cc2ccccc2N1S(=O)(=O)c1cccc(C(=O)NCC(c2ccco2)N2CCCC2)c1` (configuration not stated), for which the inhibition is 1.18%.

`Cc1noc(NS(=O)(=O)c2ccc(NC(=O)C34CCC(CC3)C4)cc2)c1C`: the inhibition is -5.91%.

Regarding `COc1cc(OC)cc(C(=O)NCC(=O)N2CCCCCCC2)c1`, the inhibition was 59.5% (active).

Turning to `O=C(NCCN1CCOC1=O)C1CCC(=O)N(CCc2ccc(Cl)cc2)C1` (configuration not stated), the inhibition was -3.91%.

For the compound `CN(Cc1ccccn1)Cc1nc(-c2ccc(Cl)cc2)no1`, the inhibition is -1.29%.

`CC1CC(C)CN(C(=O)C2CC(=O)N(c3ccc(F)cc3)C2)C1` (configuration not stated): the inhibition is -2.8%.

For `O=C(CC1Sc2ccccc2NC1=O)NNc1ccc(Cl)c(Cl)c1` (configuration not stated), the inhibition was -5.96%.

Regarding `O=C(O)C(=Cc1ccccc1[N+](=O)[O-])c1ccccc1`, the inhibition is -1.54%.

Take `N#CCCN1CCN(S(=O)(=O)c2ccc(S(=O)(=O)NC3CCCCC3)cc2)CC1`: the inhibition was 49.3% (active).

As to `COc1ccc(C(=O)Nc2cccc(/C=C(/CCC(=O)O)c3nc4ccccc4s3)c2)cc1`, the inhibition is -1.62%.

With `COc1cc(NC(=O)c2[nH]cnc2C(N)=O)cc(C(=O)Nc2cccc(C(F)(F)F)c2)c1`, the inhibition was -1.42%.

On to `CN(C)S(=O)(=O)c1cccc(NC(=O)Cc2ccsc2)c1`, for which the inhibition was 56.9% (active).

Take `O=S(=O)(NCCc1ccccn1)c1cc(Cl)cc(Cl)c1O`: the inhibition is -0.874%.

Turning to `COc1ccc(NC(=O)NCc2ccc3c(c2)OCO3)c(OC)c1`, the inhibition was -1.76%.

Consider `COc1ccccc1N(CC(=O)N1CCCCC1)S(=O)(=O)c1ccccc1`, for which the inhibition is -3.76%.

In the case of `CC1(C)N=C(N)NC(Nc2ccc(Cl)cc2)=N1`, the inhibition was 46.4% (active).

Regarding `CC(=O)Nc1ccc(C(=O)Nc2cc(S(=O)(=O)N3CCOCC3)ccc2N2CCOCC2)cc1`, the inhibition is -4.08%.

Take `CCOc1ccc(NC(=O)CN(C)CC(=O)NC(C)c2ccccc2)cc1OCC` (configuration not stated): the inhibition was 39.5% (active).

`CC1(C)CCSC(/C=C/c2ccccc2)=N1`: the inhibition is 76.1% (active).

On to `N#CCCN1CCN(S(=O)(=O)c2ccc(S(=O)(=O)N3CCCC3)cc2)CC1`, for which the inhibition was 2.13%.

Consider `CC1(C)CC(N2CCN(C(c3ccccc3)c3ccccc3)CC2)=CC(=[N+]2CCCCC2)C1`, for which the inhibition is 46.7% (active).

In the case of `Cc1ccc(C(=O)NCC(c2cccs2)N(C)C)cc1S(=O)(=O)N1CCOCC1` (configuration not stated), the inhibition was 47.1% (active).

Regarding `COc1ccc(/C=C/C(=O)OCC(=O)N2CCN(S(=O)(=O)c3ccc(C)cc3C)CC2)cc1OC`, the inhibition was 6.76%.

Consider `CN(C)C(=S)N=c1ssc(=S)n1Cc1ccco1`, for which the inhibition is -2.26%.

For the compound `CCOC(=O)c1ccccc1OC(=O)Oc1ccccc1C(=O)OCC`, the inhibition was 1.49%.

For the compound `CC(=O)Nc1ccc(S(=O)(=O)Nc2ccc(N3CCCCC3)cc2)cc1`, the inhibition was -0.222%.

As for `CCn1c(SCC(=O)Nc2ccc3c(c2)OCCO3)nnc1-c1ccncc1`, the inhibition was -1.31%.

For `Cc1[nH]n(-c2ccccc2)c(=O)c1N=Nc1ccccc1C(=O)N1CCCCC1`, the inhibition was -3.5%.

Regarding `COc1ccccc1C(=O)NCCC(=O)NCC(c1ccco1)N1CCCCC1` (configuration not stated), the inhibition is 2.93%.

`CN(C)C(CNC(=O)c1cc2ccccc2o1)c1ccccc1` (configuration not stated): the inhibition was -5.09%.

In the case of `CN(C)CCNC(=O)c1ccc(Cl)c2cc3ccccc3nc12`, the inhibition was -3.6%.

Turning to `Cc1nc(N)[nH]c(=O)c1Oc1cccc(C(F)(F)F)c1`, the inhibition is 71.1% (active).

Consider `Cc1c(NS(=O)(=O)c2cccc(C(=O)Nc3ccc(SC(F)F)cc3)c2)c(=O)n(-c2ccccc2)n1C`, for which the inhibition was -2.68%.

In the case of `Clc1ccc(C[n+]2cc(-c3ccc(Cl)cc3)n3c2CCC3)cc1`, the inhibition is 36.9% (active).

Regarding `CCCCn1c(N)c(N(CCOC)C(=O)c2cccc(S(=O)(=O)N3CCCCC3)c2)c(=O)[nH]c1=O`, the inhibition is -4.58%.

For the compound `COc1ccc(Cl)cc1C=CC=Nc1ccc(S(N)(=O)=O)cc1`, the inhibition was 1.96%.

As to `CCC(=O)N1CCc2cc(Br)c(S(=O)(=O)NCCN3CCCCC3CC)cc21` (configuration not stated), the inhibition is -29.4%.

As to `CC(C)(C)S(=O)(=O)N1Cc2cc(CO)cc(CCO)c2[C@H]1CCO`, the inhibition is -1.94%.

On to `O=C(O)c1ccc(S(=O)(=O)N2CCOCC2)o1`, for which the inhibition is 32.5% (active).

In the case of `O=C(CN1C(=O)NC2(CCCCCC2)C1=O)Nc1ccc([N+](=O)[O-])cc1`, the inhibition is -4.3%.

`CCOc1ccc(C(=O)Nc2ccc(S(=O)(=O)Nc3cc(C)on3)cc2)cc1`: the inhibition was -5.22%.

Turning to `COc1cc(C)ccc1OCC(=O)OCC(=O)c1ccc[nH]1`, the inhibition is 3.54%.

`CN(CCc1ccccc1)C(=O)c1cccc(NC(=O)Cc2cccc(NC(=O)C3CCCN(C(=O)C4CCC4)C3)c2)c1` (configuration not stated): the inhibition was -1.08%.

In the case of `O=C1NC(c2ccccc2)Cc2ccncc21` (configuration not stated), the inhibition was 0.221%.

For `O=C(C1CCN(Cc2ccc(Cl)cc2)CC1)N1CCN(Cc2ccc3c(c2)OCO3)CC1`, the inhibition is 2.38%.

Take `O=S(=O)(Cc1ccc(Cl)cc1Cl)c1ccc(Cl)cc1`: the inhibition was -1.54%.

In the case of `O=C(NCc1cccs1)C1CCN(S(=O)(=O)c2ccc3c(c2)OCCO3)CC1`, the inhibition was -6.83%.

`Cc1ccc2nc(C)cc(N/N=C/c3ccc(F)cc3)c2c1`: the inhibition was -0.859%.

As for `CC(C(=O)N1CCOCC1)N1c2cccc3cccc(c23)S1(=O)=O` (configuration not stated), the inhibition was 0.599%.

These data come from PubChem BioAssay AID602252 (Broad Institute, 2012).
